Test results as given in paper PMC7819943, “Rice protein-binding microarrays: a tool to detect cis-acting elements near promoter regions in rice”.
In all, about 39,000 sequences were measured (“fluorescence intensity (a.u.)”: median about 4,300, highest 2% from about 39,000 on). This excerpt belongs to a sample that is enriched for the highest values.

These sequences were tested against T1, OsSMF1 (Oryza sativa, UniProt Q6ZLB0 1-436) (assay: protein-binding microarray (RPBM); PBS, 2% BSA, 51.3 ng/ul salmon testes DNA, 50 uM zinc acetate, 200 nM TF, 25 C, 1 h; high values mean tight binding). Settings: protein: recombinant; tags: N-terminal polyhistidine and DsRed monomer fusion (pET32a); chain copies: 2; label: CyDye5-dUTP incorporated in the synthesized complementary strand; 3' TTTTT single-stranded linker to array surface; dsDNA, one strand shown.
T1 sequence: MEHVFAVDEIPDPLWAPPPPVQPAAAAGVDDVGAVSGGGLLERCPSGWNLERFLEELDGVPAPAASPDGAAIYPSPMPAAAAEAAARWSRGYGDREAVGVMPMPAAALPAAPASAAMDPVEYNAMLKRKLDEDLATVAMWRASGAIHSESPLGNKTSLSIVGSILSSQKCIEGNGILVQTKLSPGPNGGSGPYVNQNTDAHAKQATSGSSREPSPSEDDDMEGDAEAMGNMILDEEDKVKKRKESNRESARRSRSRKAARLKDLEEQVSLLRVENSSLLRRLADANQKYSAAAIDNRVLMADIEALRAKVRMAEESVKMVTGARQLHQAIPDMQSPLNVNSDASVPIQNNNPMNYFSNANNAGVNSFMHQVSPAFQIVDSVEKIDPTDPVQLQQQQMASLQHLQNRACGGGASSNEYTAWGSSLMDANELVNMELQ
Method in brief: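 Using Ni–NTA, transcription factors fused N-terminally to polyhistidine and DsRed were purified after expression in E. coli BL21-CodonPlus. These were incubated at 200 nM with a blocked, double-stranded custom Agilent array for 1 h at 25 °C in a buffer containing 50 µM zinc acetate, and the array was washed. The binding signal is per-feature fluorescence intensity (arbitrary units) on an Axon 4000B scanner.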

Sequence | binding signal
ATCTTTTCTAGTACCAGGATCTTGTGTTGGTGATAGAGAGCGGAGTCACCTAGTGCAG | 42500 fluorescence intensity (a.u.)
CGAAGCGGTTCAGGAAGATGGAGCGGCACGTGGCTGCGACCGGAGTCACCTAGTGCAG | 5240 fluorescence intensity (a.u.)
AAATTGCCACGTAAGTGCCATGTCATATGAAGACCGAGTCCGGAGTCACCTAGTGCAG | 17800 fluorescence intensity (a.u.)
TCACCACCTCACTCCACTAACCAGAGAGAGAACGCAGCTACGGAGTCACCTAGTGCAG | 21000 fluorescence intensity (a.u.)
CCTACCACTGTTGAGTAACCACGTCTTTCGACGTATGCAGCGGAGTCACCTAGTGCAG | 6930 fluorescence intensity (a.u.)
CTTGGCCCAGAAACAACACACACACTCAAATCTGGATCCACGGAGTCACCTAGTGCAG | 3790 fluorescence intensity (a.u.)
CCGTCGTGCTGGGTGTGGCGCCGGAGAAGAAGGCGCAGCACGGAGTCACCTAGTGCAG | 41700 fluorescence intensity (a.u.)
TATATATGCACCGAGACACATATGAATCATCACACGTCTTCGGAGTCACCTAGTGCAG | 3550 fluorescence intensity (a.u.)
TCTTTCTGCACTTTCTCTGAACGTGGATAAGACATAACCGCGGAGTCACCTAGTGCAG | 8130 fluorescence intensity (a.u.)
TATCATACAAATGACGACACCACACAAACGGCGGCCCAAGCGGAGTCACCTAGTGCAG | 4320 fluorescence intensity (a.u.)
ATCACTTCATTATCACATGACAGACCAACATATAATGATGCGGAGTCACCTAGTGCAG | 44500 fluorescence intensity (a.u.)
AATTGGGATCAAAGCCTTCATGTTCATAGCAAATCAAGAGCGGAGTCACCTAGTGCAG | 45900 fluorescence intensity (a.u.)
TCTTTTGGTGGTTTCAGAAGCGGTTTTATCCTACGTGACACGGAGTCACCTAGTGCAG | 4530 fluorescence intensity (a.u.)
CCGGCGTGGCGACGTCAGTACTCTCTTCTGCTTCATTTCTCGGAGTCACCTAGTGCAG | 7490 fluorescence intensity (a.u.)
TTCATTGACCGAGAACGATAGCACGCATCACATCAGCATCCGGAGTCACCTAGTGCAG | 3250 fluorescence intensity (a.u.)
GGAGGAGTGGTCGCCGGGGATCATCGCGCGGCGTCACCGGCGGAGTCACCTAGTGCAG | 3570 fluorescence intensity (a.u.)
TTCATCCTCGGCCACTCCTACGTCAAGGCCAAGAGCGGCTCGGAGTCACCTAGTGCAG | 3600 fluorescence intensity (a.u.)
TCGAGCCGGTAGATGTCTCAGCTAGTGCTTTATCTGTTCGCGGAGTCACCTAGTGCAG | 3180 fluorescence intensity (a.u.)
GCCCACATCCATCCCGTCACCCGCCCACTCGCCGTCGCACCGGAGTCACCTAGTGCAG | 3490 fluorescence intensity (a.u.)
GCGCCGCCAGCCGCTACAGGTCAGCGGCAACAGCAGGTTCCGGAGTCACCTAGTGCAG | 29200 fluorescence intensity (a.u.)
TTTGCTCGTTGGCAGCGGCCAGCAGGCACGTGTAACGGCGCGGAGTCACCTAGTGCAG | 4190 fluorescence intensity (a.u.)

Sequence | binding signal
CGTAACGCGATCGAGAACCGACTCAGCCGAGACTCATCGTCGGAGTCACCTAGTGCAG | 3710 fluorescence intensity (a.u.)
CCGCCCCACGCGGCGCCACCACACCACCGCGCGCGTCGCTCGGAGTCACCTAGTGCAG | 5900 fluorescence intensity (a.u.)
ACCTCCCCGACGGCGTCCGCGTGCCGCGCTCCACGCGCACCGGAGTCACCTAGTGCAG | 3460 fluorescence intensity (a.u.)
CCATGTAAGTGTCACGTCAATGCCACGTGAGACGAAGACCCGGAGTCACCTAGTGCAG | 12500 fluorescence intensity (a.u.)
CCAGTAATCCTCCTCCTGCTGCCTCAGCTCCTCTTCTGTACGGAGTCACCTAGTGCAG | 50800 fluorescence intensity (a.u.)
CACCCGACTCAGATACCCGAATCCACGTCAGCCCAGAGCCCGGAGTCACCTAGTGCAG | 14300 fluorescence intensity (a.u.)
CAAAATACTCAAGCGGCGGCATTGTCATCTTCCTCCTCCCCGGAGTCACCTAGTGCAG | 3550 fluorescence intensity (a.u.)
GATATCACAACCTGACCCACATTAGTCACACGCACTCACACGGAGTCACCTAGTGCAG | 3790 fluorescence intensity (a.u.)
AAAGAACGCAGCCTTAGAAGGAGACAGCTCATGGAGCAAGCGGAGTCACCTAGTGCAG | 5000 fluorescence intensity (a.u.)
TCCGTTGAGATCAGCACTTTCTAGCAGCTGTACAAGAGACCGGAGTCACCTAGTGCAG | 3740 fluorescence intensity (a.u.)
CGCAGTTGCTTCTGCAAAAGAGATTGATGACAAGGATCACCGGAGTCACCTAGTGCAG | 3530 fluorescence intensity (a.u.)
GACGCATGCACGCCGCCACGTCGCGCGCCATGGCCACCCCCGGAGTCACCTAGTGCAG | 9700 fluorescence intensity (a.u.)
ATTCATATATATATATACACACACACTTACTTTGTATATGCGGAGTCACCTAGTGCAG | 3190 fluorescence intensity (a.u.)
CAATCCGTTGATCGGGGTCGTAGTCCATCGACAGAAATTACGGAGTCACCTAGTGCAG | 41800 fluorescence intensity (a.u.)
GATAAAGGTCTCTATTTGCATGACATATATCGTTACTATACGGAGTCACCTAGTGCAG | 3570 fluorescence intensity (a.u.)
GTTATATCTCACGTGTCAAAATTCCTATGATTTTCAGTAACGGAGTCACCTAGTGCAG | 4700 fluorescence intensity (a.u.)
AAACGATGACTGTTAAATAGGGATTAAAAGGAAAGGATGGCGGAGTCACCTAGTGCAG | 41200 fluorescence intensity (a.u.)
GGGAAGAGAGAAGAGACGAAACAGGGAGGAGGGGATTGGGCGGAGTCACCTAGTGCAG | 3320 fluorescence intensity (a.u.)
CCATATAGGAATTTAAAACTAACTAAAATTCGGAATAAACCGGAGTCACCTAGTGCAG | 3400 fluorescence intensity (a.u.)
CGAGATATAATTGCCATGTCATTGCCACGTCAATGTCACGCGGAGTCACCTAGTGCAG | 49600 fluorescence intensity (a.u.)
GTTTCTTATTTTATGAATGGTATGAGTAAGAATATGTTTGCGGAGTCACCTAGTGCAG | 3690 fluorescence intensity (a.u.)

Sequence | binding signal
AGAAGAGGTGATGTATAAAACATGTCACGATTTAATATCTCGGAGTCACCTAGTGCAG | 4070 fluorescence intensity (a.u.)
AGATTAGTTTTCCCATATATTTCTTGTCAGTCGTCGTCATCGGAGTCACCTAGTGCAG | 3760 fluorescence intensity (a.u.)
GCCAATGCCATGTCCTCTGCGGCCTGCTTGCTGGTGAACTCGGAGTCACCTAGTGCAG | 46600 fluorescence intensity (a.u.)
CTCTCACCATGCAAGATTTCCTTAGATTTGAGTTGAGTCACGGAGTCACCTAGTGCAG | 3150 fluorescence intensity (a.u.)
GCAGAGTTCAGAATTTGTTCAGTTTAGGTGCTTCTGTAATCGGAGTCACCTAGTGCAG | 55600 fluorescence intensity (a.u.)
ATACTAATAGTATAGTAAGCAACTATTGTATGAATTGGCTCGGAGTCACCTAGTGCAG | 3740 fluorescence intensity (a.u.)
ATAAAATTGCCACATAAGCACCACGTCAATGCTATGTGGGCGGAGTCACCTAGTGCAG | 29700 fluorescence intensity (a.u.)
CATCTATCATATAACAACAACACAATGACACAACACTGGACGGAGTCACCTAGTGCAG | 4510 fluorescence intensity (a.u.)
AGAAGACGATCTCCTGAGACAAATTGCCAAAATTAAAGAACGGAGTCACCTAGTGCAG | 4830 fluorescence intensity (a.u.)
TGCGGATCTAATTGCCACGTAAGCGCCACGACAATGACACCGGAGTCACCTAGTGCAG | 16800 fluorescence intensity (a.u.)
GCACCTCGTTAGGCTTCATGGTCATGGCTCGTCGCTGACGCGGAGTCACCTAGTGCAG | 6120 fluorescence intensity (a.u.)
GGTGTCACGTAAGCGCCACGTCAGCGAACCGCCCTCCAAACGGAGTCACCTAGTGCAG | 26600 fluorescence intensity (a.u.)
CCTTAAATTTTCCTAAATCCTTACCTACCGTCATTCTCTCCGGAGTCACCTAGTGCAG | 47400 fluorescence intensity (a.u.)
ATTGAAAATTCTCTACTCTTTACACGTGTCCATCATCCCACGGAGTCACCTAGTGCAG | 19100 fluorescence intensity (a.u.)
AAGTAGCCCGGATCTCCCAGCTTCCCTCGAGCTGACCTCACGGAGTCACCTAGTGCAG | 3960 fluorescence intensity (a.u.)
TAAAGCTTTTATGAATGAATAGCCTCGCTGGCAAGTGGGCCGGAGTCACCTAGTGCAG | 3560 fluorescence intensity (a.u.)
ACGAATTTATTAAGCCTAATTAATCCGTTATTAGCAAATGCGGAGTCACCTAGTGCAG | 6210 fluorescence intensity (a.u.)
CCAGTACATTTTGTACTACTACTTCGAACGGGCATGGTCGCGGAGTCACCTAGTGCAG | 29700 fluorescence intensity (a.u.)
ACAAGGCAACTACTCCTAGCTAGTAAGCATCAATGCATGGCGGAGTCACCTAGTGCAG | 4520 fluorescence intensity (a.u.)
